Test results taken from PubChem BioAssay AID540303 (National Center for Advancing Translational Sciences (NCATS), 2011).
Among all 330,000 compounds or so, about 1,000 (0.3%) were called active. Not shown: some 3% with an inconclusive outcome. Only a selection was taken, and actives are over-represented in it overall. Unmarked numbers belong to inactive results. Calls come from the whole dose curve; as a rule, active = well fitted inhibition curve with a large enough effect; inconclusive = small, poorly fitted or top-dose-only effect; inactive = no such curve, though single readings can be large or run the other way; tested in mouse RAW 264.7 cells.

Assay: qHTS for Inhibitors of Cell Surface uPA Generation; note: nearly all actives have a fitted effect of over 55% in size
Settings: cell surface uPA generation assay; series mostly up to 38.3 µM; activity change, negative = inhibition: at the top concentration
Outline: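 RAW 264.7, 4000 cells/well, o/n 37 C; cpd 1:5 dilution, up to 38.3 uM final; 24 h 37 C/5% CO2 with reagent; ATP-Lite lum. High ATP = LF entry blocked.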
% is set by controls: 0 for no effect and ±100 for the full control effect; potency is the fitted concentration of half-maximal effect.

**Q.** For `COCC(=O)N(C)[C@H]1C[C@H]2c3cc(Oc4ccccc4C)ccc3CCN2C(=O)[C@H]1[C@H](C)O`, which “activity change, negative = inhibition” value is on record?
**A.** -8.04%

**Q.** Which “activity change, negative = inhibition” value does the source give for `Cc1ccc(OCC(=O)OC(C)CN(C)Cc2ccccc2)cc1` (stereo unspecified) here?
**A.** -3.72%

**Q.** Which “activity change, negative = inhibition” value does the source give for `CC(=O)OC1CCC2C3CCC4=C(CC(F)C(=O)C4)C3CCC12C` (stereo unspecified) here?
**A.** -1.93%

**Q.** For `NS(=O)(=O)c1cccnc1Nc1cccc(Cl)c1`, which “activity change, negative = inhibition” value is on record?
**A.** 5.06%

**Q.** For `CCC1([N+](=O)[O-])COC(c2ccc(C(C)C)cc2)OC1` (stereo unspecified), which “activity change, negative = inhibition” value is on record?
**A.** -8.09%

**Q.** With `CC(NC(=O)c1ccccc1)C(=O)OCC(=O)Nc1cccc(S(=O)(=O)N2CCCC2)c1` (stereo unspecified) as the compound, how does the “activity change, negative = inhibition” value read?
**A.** 9.64%

**Q.** With `CCc1ccc(OCC2c3cc(OC)c(OC)cc3CCN2C(C)=O)cc1` (stereo unspecified) as the compound, how does the “activity change, negative = inhibition” value read?
**A.** 9.64%

**Q.** With `CCN(CC)S(=O)(=O)c1ccc(-c2cn3ccc(C)cc3n2)cc1` as the compound, how does the “activity change, negative = inhibition” value read?
**A.** -29.7%

**Q.** Which Potency does the source give for `Oc1ccc(Br)cc1/C=N/Nc1ccccn1` here?
**A.** 2.82 µM (active)

**Q.** For `CCOC(=O)c1c(C)[nH]c(C)c1S(=O)(=O)N(C)CC(=O)Nc1ccccc1C`, which “activity change, negative = inhibition” value is on record?
**A.** 15.1%

**Q.** With `COc1cc(C(=O)CCc2ccc3c(c2)OCO3)cc(OC)c1OC` as the compound, how does the “activity change, negative = inhibition” value read?
**A.** 1.46%

**Q.** For `COc1ccc2c(c1)O/C(=C\c1ccccc1O)C2=O`, which “activity change, negative = inhibition” value is on record?
**A.** -5.64%

**Q.** For `CN(C)CCNC(=O)c1ccc(Cl)c2cc3ccccc3nc12`, which “activity change, negative = inhibition” value is on record?
**A.** -9.97%

**Q.** Which “activity change, negative = inhibition” value does the source give for `CN(O)C(=S)c1ccccc1` here?
**A.** -5.86%

**Q.** Which Potency does the source give for `Clc1ccc(-c2cc(-c3ccccn3)on2)c(Cl)c1` here?
**A.** 0.891 µM (active)

**Q.** With `O=C1/C(=C\c2ccc([N+](=O)[O-])cc2)CS(=O)(=O)C/C1=C/c1ccc([N+](=O)[O-])cc1` as the compound, how does the “activity change, negative = inhibition” value read?
**A.** -3.6%

**Q.** For `COc1ccc(-c2nnc(-c3ccc4ccccc4c3)o2)cc1`, which “activity change, negative = inhibition” value is on record?
**A.** 3.79%

**Q.** With `COC(=O)C1=CN(Cc2ccc(OC)c(OC)c2)C=C(C(=O)OC)C1c1cccs1` as the compound, how does the “activity change, negative = inhibition” value read?
**A.** -8.06%

**Q.** For `COc1ccc(CNC(=O)C2CCCC2)cc1`, which “activity change, negative = inhibition” value is on record?
**A.** 0.576%

**Q.** Which Potency does the source give for `COC(=O)c1c(CCl)noc1C(=O)NC(C)C` here?
**A.** 10 µM (active)

**Q.** Which “activity change, negative = inhibition” value does the source give for `COc1cccc(C=CC(=O)C=CC=Cc2ccccc2)c1` here?
**A.** -6.72%

**Q.** For `O=C1c2ccccc2C(=O)N1Cc1cc(-c2ccccc2Cl)no1`, which “activity change, negative = inhibition” value is on record?
**A.** -7.69%

**Q.** Which “activity change, negative = inhibition” value does the source give for `CC(=O)N1CCc2ccc(N)cc21` here?
**A.** 3.65%

**Q.** Which “activity change, negative = inhibition” value does the source give for `COc1ccc(CNc2ncnc3ccccc23)cc1` here?
**A.** 2.13%

**Q.** Which “activity change, negative = inhibition” value does the source give for `O=C(NN=Cc1ccccc1)c1ccccc1` here?
**A.** -9.51%

**Q.** For `Cc1ccc2c(c1)C1CN(C)CCC1N2S(=O)(=O)c1ccc(Oc2ccc([N+](=O)[O-])cc2)cc1` (stereo unspecified), which Potency is on record?
**A.** 8.91 µM (active)

**Q.** With `NC1=NOC(=O)C1C1CCCCC1` (stereo unspecified) as the compound, how does the “activity change, negative = inhibition” value read?
**A.** 2.75%

**Q.** With `COc1ccc(-c2cn3cccnc3n2)cc1` as the compound, how does the “activity change, negative = inhibition” value read?
**A.** -8.17%

**Q.** With `COn1c(-c2ccc(Cl)cc2Cl)nc2ncccc21` as the compound, how does the “activity change, negative = inhibition” value read?
**A.** -0.408%

**Q.** For `CCCCCOc1ccc(CSC2=NCCN2)cc1[N+](=O)[O-]`, which Potency is on record?
**A.** 10 µM (active)

**Q.** For `CN(c1ccc2nc3ccccc3c(=O)n2n1)C1CCCCC1`, which Potency is on record?
**A.** 0.794 µM (active)

**Q.** Which Potency does the source give for `O=C(CCC(=O)N1CCN(S(=O)(=O)c2ccc(Cl)cc2)CC1)NCc1cccc(C(F)(F)F)c1` here?
**A.** 12.6 µM (active)

**Q.** With `CC(=O)Oc1ccc(OC(C)=O)c2c1C1C=CC2CC1` as the compound, how does the “activity change, negative = inhibition” value read?
**A.** -6.74%

**Q.** For `OC(CNCc1ccc2c(c1)OCO2)COc1ccccc1` (stereo unspecified), which “activity change, negative = inhibition” value is on record?
**A.** 2.79%

**Q.** With `COc1ccc(C(=O)CC(=O)C(=O)Nc2cc([N+](=O)[O-])ccc2OC)cc1` as the compound, how does the “activity change, negative = inhibition” value read?
**A.** -10.5%

**Q.** Which “activity change, negative = inhibition” value does the source give for `Oc1ccc(Br)cc1C=Nc1ccc2[nH]ncc2c1` here?
**A.** -8.16%

**Q.** Which “activity change, negative = inhibition” value does the source give for `O=c1nc(NO)ccn1C1CCCO1` (stereo unspecified) here?
**A.** 3.28%

**Q.** For `CC/C(=C(/c1ccccc1)c1ccc(OCC[N+](C)(C)C)cc1)c1ccccc1`, which “activity change, negative = inhibition” value is on record?
**A.** -1.1%

**Q.** With `COc1cc(SC)ccc1C(=O)Nc1nc(C)cs1` as the compound, how does the Potency read?
**A.** 0.891 µM (active)

**Q.** Which “activity change, negative = inhibition” value does the source give for `CCN(CC)S(=O)(=O)c1cccc(NC(=O)c2ccc(S(=O)(=O)N3CCCC3)cc2)c1` here?
**A.** 2.72%

**Q.** Which Potency does the source give for `Cc1ccc(CNC(=O)Cn2cnc3c(NCc4ccccc4)ncnc32)o1` here?
**A.** 11.2 µM (active)

**Q.** For `COc1ccc(CNc2nc(NCc3ccc(OC)cc3)c3ncn(C4CCCC4)c3n2)cc1`, which Potency is on record?
**A.** 1.41 µM (active)

**Q.** For `OCCN1CCN(CCO)C1=S`, which “activity change, negative = inhibition” value is on record?
**A.** -0.396%

**Q.** With `COC(=O)C(C)Oc1ccc2c(c1)O/C(=C\c1cccc(Br)c1)C2=O` (stereo unspecified) as the compound, how does the “activity change, negative = inhibition” value read?
**A.** 13.6%

**Q.** With `C[C@@H]1ON(C)[C@H]2C[C@H]3c4cc(N5CCN(C)CC5)ccc4CCN3C(=O)[C@@H]12` as the compound, how does the “activity change, negative = inhibition” value read?
**A.** 10.6%

**Q.** Which “activity change, negative = inhibition” value does the source give for `N#CC1=C(N)Oc2cc(N)ccc2C1c1ccccc1` (stereo unspecified) here?
**A.** -9.22%

**Q.** With `Nc1ccc2c(c1)C(=Cc1cccnc1)c1ccccc1-2` as the compound, how does the “activity change, negative = inhibition” value read?
**A.** -4.54%

**Q.** For `COc1ccc2c(C(=O)c3ccc(C)cc3)n(CCC(N)=O)[n+]([O-])c2c1`, which “activity change, negative = inhibition” value is on record?
**A.** -0.295%

**Q.** Which “activity change, negative = inhibition” value does the source give for `CCc1c(Nc2ccccc2C)nc(N)[nH]c1=O` here?
**A.** 0.701%

**Q.** For `O=c1ccn([C@@H]2O[C@H](CNS(=O)(=O)c3cc4ccccc4s3)[C@@H](O)[C@H]2O)c(=O)[nH]1`, which “activity change, negative = inhibition” value is on record?
**A.** 5.53%

**Q.** For `CCCCN(C(=O)CSCc1ccc(C)cc1)c1c(N)n(Cc2ccccc2)c(=O)[nH]c1=O`, which “activity change, negative = inhibition” value is on record?
**A.** -5.42%

**Q.** For `C[C@H](O)[C@@H]1C(=O)N2CCc3ccc(N4CCOCC4)cc3[C@@H]2C[C@@H]1N(C)C(=O)C(C)(C)C`, which “activity change, negative = inhibition” value is on record?
**A.** 17.9%

**Q.** For `Cc1ccn2cc(C(=O)NC3CCN(Cc4ccccc4)CC3)nc2c1`, which “activity change, negative = inhibition” value is on record?
**A.** 4.62%

**Q.** Which Potency does the source give for `CC(=O)Nc1ccc(Nc2c3ccccc3nc3ccccc23)cc1` here?
**A.** 1 µM (active)

**Q.** Which “activity change, negative = inhibition” value does the source give for `OCCCNc1nc(-c2ccccc2)c2cc(Cl)ccc2n1` here?
**A.** -2.2%

**Q.** For `Oc1ccc(/C=N/Nc2ccc(C(F)(F)F)cn2)cc1O`, which “activity change, negative = inhibition” value is on record?
**A.** -7.76%

**Q.** With `COc1ccc(S(=O)(=O)N2CCc3ccccc32)cc1C(=O)Nc1cc(S(C)(=O)=O)ccc1Cl` as the compound, how does the “activity change, negative = inhibition” value read?
**A.** -10.3%

**Q.** Which “activity change, negative = inhibition” value does the source give for `Cc1ccc(S(=O)(=O)n2oc(=O)c(C3CCCCC3)c2N)cc1` here?
**A.** -4.82%

**Q.** Which “activity change, negative = inhibition” value does the source give for `S=C(Nc1ccccc1)Nc1ccc2ccccc2c1` here?
**A.** 0.245%

**Q.** Which “activity change, negative = inhibition” value does the source give for `CCOC(=O)c1ccccc1OC(=O)Oc1ccccc1C(=O)OCC` here?
**A.** -9.61%

**Q.** For `COc1ccc(/C=C/C(=O)OCC(=O)N2CCN(S(=O)(=O)c3ccc(C)cc3C)CC2)cc1OC`, which “activity change, negative = inhibition” value is on record?
**A.** -25.9%

**Q.** With `COc1ccc(C(=O)c2c3ccc([N+](=O)[O-])cc3[n+]([O-])n2CCCN)cc1` as the compound, how does the Potency read?
**A.** 0.794 µM (active)

**Q.** For `COc1ccc2c(c1)c(=Cc1ccc(N(C)C)cc1)c1cc(-c3ccccc3)[n+](C)n12`, which “activity change, negative = inhibition” value is on record?
**A.** -7.82%

**Q.** With `O=[N+]([O-])c1cc2ccccc2nc1-c1ccccc1` as the compound, how does the “activity change, negative = inhibition” value read?
**A.** -3.87%

**Q.** Which “activity change, negative = inhibition” value does the source give for `Cc1c(NS(=O)(=O)c2cccc(C(=O)Nc3ccc(SC(F)F)cc3)c2)c(=O)n(-c2ccccc2)n1C` here?
**A.** -10.2%

**Q.** Which “activity change, negative = inhibition” value does the source give for `O=C(NNC(=O)c1ccccc1O)c1ccccc1O` here?
**A.** -13.1%
